Source: PubChem BioAssay (NCI)
Values joined by “and” are separate entries in the source; they are usually repeats but may differ in a detail not shown here. Equal entries are not always repeated. About 83,000 compounds went through this panel and 20% of them were active in at least one assay; those are over-represented in the sample as a whole.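 Plates (96-well) were seeded with cells, treated with compound at one concentration, and incubated for 48 hours before percent growth was determined.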 Active and inactive are the calls of the source. The calls were made as follows: active = growth percent below 10; inactive = the rest.

Tested on: MCF7 breast
Assay: NCI-60 one-dose screen, 48 h (100 = growth as untreated, 0 = no growth, -100 = all killed)
Conditions: 10 µM unless noted

Row | SMILES | growth
1 | C=c1c2ccccc2oc2nc3[nH]c(N)c(C#N)c(N)c3c(=N)c12 | 25.6% [100 µM] (inactive) and 0.562% [100 µM] (active)
2 | COc1ccc(OC)c(Cc2cnc3nc(N)nc(N)c3c2C)c1 | 3.33% [100 µM] (active) and -100% [100 µM] (active)
3 | C=C(C)C1CC2(C)C(C)CC(O)CC2C(OC(=O)C=C(C)C)C1O (centres undefined) | 5.38% [100 µM] (active) and 25.4% [100 µM] (inactive)
4 | COc1ccc2nc3c4c(nccc4c2c1)-c1ncccc1C3=O | -82% [50 µM] (active) and -100% [50 µM] (active)
5 | On1c(-c2ccccc2)nc2ccccc2c1=S | 6.65% [100 µM] (active) and -68.9% [100 µM] (active)
6 | COc1ccc2c(c1)C(N)=C(c1ccccc1)C2=O | 57.4% [100 µM] (inactive) and 16.6% [100 µM] (inactive)
7 | COc1ccc2c(c1)C(OC)C1c3c(cc4c(c3-2)OCO4)CCN1C (centres undefined) | -76.9% [100 µM] (active) and -70% [100 µM] (active)
8 | CCOC(=O)C1C(C(C)C)C2(C#N)C(=N)OC1(C)C2(C#N)C#N (centres undefined) | 2.36% [100 µM] (active) and -41% [100 µM] (active)
9 | CC1OC(OC2C(OC3CCC4(C)C(CCC5(C)C4CC=C4C6CC(C)(C)CCC6(C(=O)O)CCC45C)C3(C)CO)OCC(O)C2O)C(O)C(O)C1O (centres undefined) | -88% [100 µM] (active) and -90.5% [100 µM] (active)
10 | CC1=CC[C@@H]2[C@@H](CC[C@@]2(C)O)C(C)(C)[C@H]1CC[C@@H]1[C@@]2(C)CC[C@@H](O)C(C)(C)O[C@@H]2CC[C@]1(C)O | -12.8% [100 µM] (active) and -70.8% [100 µM] (active)
11 | O=C(O)CCCOc1cc(-c2ccccc2F)nc2cc3c(cc12)OCO3 | 9.31% [100 µM] (active) and -50% [100 µM] (active)
12 | CN1CCc2cc3c(c4c2C1C(O)c1ccccc1-4)OCO3 (centres undefined) | -24.6% [100 µM] (active) and -58.3% [100 µM] (active)
13 | S=C1NC2=C(COc3ccccc32)C(c2ccc(Cl)cc2)N1 (centres undefined) | -4.81% [100 µM] (active) and -100% [100 µM] (active)
14 | C=C1C(=O)OC2CC1C(OC(=O)/C=C/c1ccccc1)C/C(C)=C/CC/C(C)=C/CCC2(C)O (centres undefined) | -76% [100 µM] (active) and -30% [100 µM] (active)
15 | N=C1C(=N)c2ccccc2-c2ccccc21 | 30.7% [100 µM] (inactive) and 0.817% [100 µM] (active)
16 | CCOC(=O)COc1cc(-c2ccccc2F)nc2cc3c(cc12)OCO3 | 42.6% [100 µM] (inactive) and 19.5% [100 µM] (inactive)
17 | COc1ccc(Nc2nc3ccc(C(F)(F)F)cc3nc2C(=O)O)cc1 | -31.5% [100 µM] (active) and -100% [100 µM] (active)
18 | CC(C)(C)N/N=C(/Cc1nc2c3c(ccc2[nH]c1=O)C(=O)c1ccccc1C3=O)C(=O)NC1=C(Cl)C(=O)c2ccccc2C1=O | 6.76% [100 µM] (active) and -75.9% [100 µM] (active)
19 | O=C(CCc1ccccc1)ON1C(=S)NC(c2ccccc2)(c2ccccc2)C1=S | -45.8% [100 µM] (active) and 5.76% [100 µM] (active)
20 | C=C1C(=O)C2=CC1CCC(=O)C1(C)CCC(OC(C)=O)C(C)(C)C1CC2O (centres undefined) | -80.9% [100 µM] (active) and -63.1% [100 µM] (active)
21 | CC1(C)CCC[C@]2(C)[C@@H](C=O)C(C=O)=CC[C@@H]12 | -13.9% [100 µM] (active) and -1.67% [100 µM] (active)
22 | COC(=O)[C@]1(C)CCC[C@@]2(C)[C@@H]3C[C@@H]4[C@H]5C[C@@]3(CC[C@@H]21)C[C@@]45C | -81% [100 µM] (active) and -80% [100 µM] (active)
23 | C=CCO/N=C/c1cc(NC(=S)c2ccoc2C)ccc1Cl | -83.2% [100 µM] (active) and -45% [100 µM] (active)
24 | CC1=CC[C@@H]2[C@@H](CC[C@@]2(C)O)C(C)(C)[C@H]1CC[C@@H]1[C@@]2(C)CCC(=O)C(C)(C)O[C@@H]2CC[C@]1(C)O | -36.8% [100 µM] (active) and -100% [100 µM] (active)
